Pf Dd2 growth – P. falciparum Dd2 growth inhibitors, primary screen, SYBR Green fluorescence, single dose replicates | actives 2.3% (n = 94,000) | activity change, % at 10 µM | AID 1159554, 2015 | 72 h; active compounds read low; in the data active = activity change below about -80%; inconclusive = no clear call, values can overlap the other calls
T cruzi growth-1 – T. cruzi intracellular proliferation inhibitors, primary screen, cell-based, beta-gal Tulahuen parasites, NIH3T3 host, luminescence; T. cruzi beta-gal in NIH3T3, GalScreen luminescence, 90 h; inhibition, % at 8.34 µM; AID 624255, 2012; actives 5.9% (n = 77,000);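 active = mean inhibition above about 93%, with at least 55% of replicates each passing it, limit read from the data, passing the limit was not always enough; inconclusive = only one of those two conditions holds; inactive = neither condition holds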
C diff growth – C. difficile growth inhibitors, primary screen, HTS; AID 1259249, 2017; Clostridium difficile clinical isolate growth, OD600, 24 h; active compounds read low; growth activity, negative = inhibition, % at 16 µg/mL (by protocol); actives 0.25% (n = 86,000);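 active = mean growth activity at or below -80% and every replicate also at or below -80%; inconclusive = mean at or below -80% but some replicate above -80%; inactive = mean growth activity above -80%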;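 note: 0% = DMSO wells and -100% = levofloxacin 16 µg/mL wells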
T cruzi growth-2 – T. cruzi intracellular proliferation inhibitors, confirmation, cell-based, NIH3T3 host, beta-gal parasite, luminescence, cherry-pick. AID 651739, 2012. inhibition, % at 8.35 µM. actives 72% (n = 5,600). T. cruzi beta-gal in NIH3T3, GalScreen luminescence, 90 h. shares compounds with T cruzi growth-1;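 active = mean replicate inhibition above about 95% and at least 55% of replicates individually reaching it, limit read from the data; inconclusive = only one of the two criteria is met; inactive = neither criterion is met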
T cruzi growth-3 – inhibitors of intracellular T. cruzi replication, confirmation, NIH3T3 host cells, beta-gal parasites, cherry-pick, set 2; shares compounds with T cruzi growth-1; T. cruzi beta-gal in NIH3T3, GalScreen luminescence, 90 h; inhibition, % at 2.09 µM; actives 21% (n = 5,600); AID 651740, 2012;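 active = mean inhibition above about 95%, with at least 55% of replicates also reaching it, limit read from the data; inconclusive = meets just one of the two conditions; inactive = meets neither condition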;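 note: plate controls were neutral control median for no effect and positive control median for full effect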
NIH3T3 tox – cytotoxicity in mouse NIH/3T3 fibroblasts, confirmation, cytotoxicity control for T. cruzi proliferation inhibitor project, cell-based, cherry-pick, single point; cytotoxicity (signal decrease), % at 8.35 µM; NIH/3T3 viability, CellTiter-Glo ATP luminescence, 90 h; actives 14% (n = 5,600); shares compounds with T cruzi growth-1;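 active = mean signal decrease across replicates above about 35% based on untreated-well scatter, with enough replicates individually passing, limit read from the data; inconclusive = no rule stated though some were filed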;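 note: 0% = median of neutral control wells and 100% = median of positive control wells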
3T3 cytotox 2 – NIH/3T3 fibroblast cytotoxicity, confirmation, cytotoxicity control, cell-based, cherry-pick, single point, set 2 | shares compounds with T cruzi growth-1 | NIH/3T3 viability, CellTiter-Glo ATP luminescence, 90 h | inhibition, % at 24.9 µM | actives 56% (n = 5,600) | AID 651744, 2012;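 active = mean loss of cell viability signal at or above a set limit, and enough replicates individually reaching it; inconclusive = meets only the mean limit or only the replicate share; inactive = meets neither condition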;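 note: 0% = median of neutral control wells and 100% = median of positive control wells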
Starred values were filed as active, the others as inactive; ? = inconclusive; · = not tested or not shown; + = active, no number. Shown are actives, neighbours in structure and some others; about 6.7% of the full set was active somewhere.

SMILES	Pf Dd2 growth	T cruzi growth-1	C diff growth	T cruzi growth-2	T cruzi growth-3	NIH3T3 tox	3T3 cytotox 2
CNC[C@H]1OCCCC[C@@H](C)Oc2ccc(NC(=O)NC(C)C)cc2C(=O)N([C@@H](C)CO)C[C@H]1C	57	-16	2	·	·	·	·
CC=Cc1ccc2n(c1=O)C[C@H]1[C@H](CO)[C@@H](C(=O)NCC(F)(F)F)N(C(=O)c3cccnc3)[C@@H]21 (mixture of isomers)	·	+	20	87	24	13	4
CN1c2ccc(-c3cccc(C#N)c3)cc2[C@@H]2[C@@H](CCN2S(=O)(=O)c2ccccc2)[C@@H]1CO	-4	116*	9	99*	85	51*	14
COc1cccc(S(=O)(=O)N[C@H]2CC[C@@H](CCn3cc(-c4ccccc4OC)nn3)O[C@H]2CO)c1	-8	37	2	·	·	·	·
Cc1ccccc1S(=O)(=O)N1CCCCN2[C@H](CO)[C@H](c3ccc(C#CCN(C)C)cc3)[C@@H]2C1	-24	32	3	·	·	·	·
CCCNC(=O)[C@H]1[C@H](CO)[C@H]2Cn3c(cccc3=O)[C@@H]1N2C(=O)Nc1cc(F)ccc1F	10	101*	-5	?	4	21	9
C[C@@H]1CCCCO[C@@H](CN(C)S(=O)(=O)c2ccccc2)[C@H](C)CN([C@@H](C)CO)C(=O)c2cc(NC(=O)Cc3ccccc3)ccc2O1	-41	83	·	·	·	·	·
Cc1ccccc1S(=O)(=O)N1CCCCN2[C@H](CO)[C@@H](c3ccc(-c4cncnc4)cc3)[C@H]2C1	-24	73	2	·	·	·	·
C[C@H]1CCCCO[C@H](CN(C)S(=O)(=O)c2ccccc2)[C@@H](C)CN([C@@H](C)CO)C(=O)c2cc(NC(=O)Nc3ccccc3)ccc2O1	-69	14	·	·	·	·	·
CC(C)C#Cc1ccc2c(c1)O[C@H](CN(C)C(=O)c1ccccn1)[C@H](C)CN([C@H](C)CO)S2(=O)=O	-19	8	1	·	·	·	·
Cc1ccc(S(=O)(=O)Nc2ccc3c(c2)CC(=O)N([C@H](C)CO)C[C@@H](C)[C@@H](CN(C)Cc2ccccc2)O3)cc1	-17	·	-9	·	·	·	·
CC=Cc1ccc2n(c1=O)C[C@H]1[C@H](CO)[C@@H](C(=O)N3CCc4ccccc4C3)[C@@H]2N1CCC (mixture of isomers)	-8	103*	-1	77	6	-20	12
C[C@@H]1CN([C@H](C)CO)C(=O)c2cccc(N(C)C)c2O[C@@H]1CN(C)C(=O)Nc1cccc2ccccc12	-11	7	3	·	·	·	·
N#C[C@@H]1[C@@H](c2ccc(-c3ccc(F)cc3)cc2)[C@@H](CO)N1S(=O)(=O)Cc1ccccc1	-31	99*	3	97*	94	13	102*
C[C@@H]1CN([C@H](C)CO)S(=O)(=O)c2ccc(-c3cccc(C#N)c3)cc2O[C@@H]1CN(C)C(=O)c1ccccc1	-31	78	-4	·	·	·	·
O=C(C[C@@H]1CC[C@H]2[C@@H](COC[C@@H](O)CN2C(=O)Nc2ccccc2)O1)NCCc1ccncc1	5	23	·	·	·	·	·
COc1ccc(NC(=O)N(C)C[C@H]2OCCCC[C@@H](C)Oc3ccc(NC(=O)Cc4ccccc4)cc3C(=O)N([C@@H](C)CO)C[C@H]2C)cc1	-56	69	-2	·	·	·	·
COc1ccccc1C#Cc1ccc([C@H]2[C@@H](CO)N3CCCCN(S(C)(=O)=O)C[C@H]23)cc1	-39	88	-14	·	·	·	·
C[C@H](CO)N1C[C@H](C)[C@H](CN(C)Cc2ccccc2)Oc2ccc(N(C)C)cc2CC1=O	48	-19	7	·	·	·	·
C/C=C/c1ccc([C@H]2[C@@H](CO)N(C(=O)c3cnccn3)C23CN(C(=O)CC)C3)cc1	-33	·	1	·	·	·	·

Screens deposited in PubChem BioAssay by Broad Institute.
